Test results taken from PubChem BioAssay (NCATS).
Records with an inconclusive call do not appear. A number with no mark means an inactive call. Active and inactive are the calls of the source. Calls come from the whole dose curve; as a rule, active = well fitted cell-killing curve with a large enough effect; inconclusive = small, poorly fitted or top-dose-only effect, or effect the other way; inactive = no such curve, though single readings can be large or run the other way. Non-standard residues stand in square brackets, D forms with d. Residues, ends and D or L forms follow the SMILES beside them. *: point of attachment. Sta = CC(C)C[C@H](N)[C@@H](O)CC(=O)O; Isovaleryl = CC(C)CC(=O)*

Test: Quantitative High-Throughput drug screen in 47 multiple myeloma cell lines against the NCATS MIPE library collection: ARD_JJKsccE7 cell viability assay (AID 1918929)
Details: ARD myeloma cell line viability, CellTiter-Glo, 48 h; series mostly up to 45.8 µM; viability: at the top concentration
In short: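 Myeloma cell lines, 500 cells per well, exposed to MIPE 4.0 library compounds for 48 h at 37C, 5% CO2. Viability from ATP by CellTiter-Glo luminescence; normalised to DMSO (100%) and media-only (0%) wells.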
Potency is the fitted concentration of half-maximal effect.

Row | SMILES | viability | Potency
1 | O=C(O)CCNC(=O)c1ccc(N=Nc2ccc(O)c(C(=O)O)c2)cc1 | 132% | –
2 | COc1cc2c(N3CCN(C(=O)Nc4ccc(OC(C)C)cc4)CC3)ncnc2cc1OCCCN1CCCCC1 | 107% | –
3 | CCN(CC)CCOc1ccc(Nc2ncc3cc(-c4c(Cl)cccc4Cl)c(=O)n(C)c3n2)cc1 | – | 0.166 µM (active)
4 | Cc1nc2n(c(=O)c1CCN1CCC(c3noc4cc(F)ccc34)CC1)CCCC2 | 102% | –
5 | COC(=O)N[C@H](C(=O)N[C@@H](Cc1ccccc1)[C@@H](O)CN(Cc1ccc(-c2ccccn2)cc1)NC(=O)[C@@H](NC(=O)OC)C(C)(C)C)C(C)(C)C | 133% | –
6 | Nc1cc(C(Cl)=C(Cl)Cl)c(S(N)(=O)=O)cc1S(N)(=O)=O | 113% | –
7 | CCC1=C(C)CN(C(=O)NCCc2ccc(S(=O)(=O)NC(=O)NC3CCC(C)CC3)cc2)C1=O (stereo unspecified) | 128% | –
8 | CNC[C@H](O)c1ccc(O)c(O)c1 | 98% [at 92.2 µM] | –
9 | Oc1ccc2ccccc2c1SSc1c(O)ccc2ccccc12 | – | 16.6 µM (active)
10 | CC(C)CC(=O)N[C@H](C(=O)N[C@H](C(=O)N[C@@H](CC(C)C)[C@@H](O)CC(=O)N[C@@H](C)C(=O)N[C@@H](CC(C)C)[C@@H](O)CC(=O)O)C(C)C)C(C)C (Isovaleryl-VV[Sta]A[Sta]-OH) | 91.2% | –
11 | Oc1ccc(-c2nc(-c3ccc(F)cc3)c(-c3ccncc3)[nH]2)cc1 | 133% | –
12 | CCCCCCCCCCCCCCCCCCCCCCO | 127% | –
13 | CS(=O)(=O)OCCCCOS(C)(=O)=O | 162% | –
14 | Nc1nc(N)c(N=O)c(OCC2CCCCC2)n1 | – | 5.26 µM (active)
15 | N=C(N=C(N)N)N1CCOCC1 | 116% | –
16 | C[C@H](Cn1cnc2c(N)ncnc21)OCP(=O)(O)O | 128% | –
17 | O=c1c(O)c(-c2cc(O)c(O)c(O)c2)oc2cc(O)cc(O)c12 | 132% | –
18 | O=C(c1ccccc1)c1ccc2n1CCC2C(=O)O (stereo unspecified) | 107% | –
19 | CC[C@]1(O)C[C@H]2CN(CCc3c([nH]c4ccccc34)[C@@](C(=O)OC)(c3cc4c(cc3OC)N(C=O)[C@H]3[C@@](O)(C(=O)OC)[C@H](OC(C)=O)[C@]5(CC)C=CCN6CC[C@]43[C@@H]65)C2)C1 | – | 0.0662 µM (active)

Row | SMILES | viability | Potency
20 | Cc1cc(O)c2c(c1)C(=O)c1cc(O)cc(O)c1C2=O | 153% | –
21 | Nc1ccc(S(N)(=O)=O)cc1 | 113% | –
22 | O=C(NCC1CCCCN1)c1cc(OCC(F)(F)F)ccc1OCC(F)(F)F (stereo unspecified) | – | 3.72 µM (active)
23 | Cc1cc(=O)oc2cc(O)ccc12 | 120% | –
24 | Nc1ccn([C@@H]2O[C@H](CO)[C@@H](O)C2O)c(=O)n1 (stereo partly specified) | – | 8.33 µM (active)
25 | NC(=O)Cc1cccc(C(=O)c2ccccc2)c1N | 153% | –
26 | COC(=O)C1=C(C)NC(C)=C(C(=O)OC(C)C)C1c1cccc2nonc12 (stereo unspecified) | 124% | –
27 | COc1ccc(C2(C#N)CCC(C(=O)O)CC2)cc1OC1CCCC1 (stereo unspecified) | 120% | –
28 | CCC(C)(Oc1ccc(C2(c3ccc(OC(C)(CC)C(=O)O)cc3)CCCCC2)cc1)C(=O)O (stereo unspecified) | 134% | –
29 | Cc1cc(C2CCCCC2)n(O)c(=O)c1 | – | 9.35 µM (active)
30 | CC1(C)C(=O)N(CCN2CCC(C(=O)c3ccc(F)cc3)CC2)c2ccccc21 | – | 9.35 µM (active)
31 | COCCCOc1ccnc(CS(=O)c2nc3ccccc3[nH]2)c1C (stereo unspecified) | 118% | –
32 | N=C(N)c1ccc2cc(OC(=O)c3ccc(N=C(N)N)cc3)ccc2c1 | 102% | –
33 | COc1cc2c(cc1OC)C1CC(=O)C(CC(C)C)CN1CC2 (stereo unspecified) | 105% | –
34 | O=C(NOCC1CC1)c1ccc(F)c(F)c1Nc1ccc(I)cc1Cl | – | 11.8 µM (active)
35 | O=C(O)c1cccc(-c2noc(-c3ccccc3F)n2)c1 | – | 14.8 µM (active)
36 | CN(C)c1ccc(O)c2c1C[C@H]1C[C@H]3[C@H](N(C)C)C(=O)C(C(N)=O)=C(O)[C@@]3(O)C(=O)C1=C2O | 151% | –
37 | O=C(NCCO[N+](=O)[O-])c1cccnc1 | 142% | –
38 | Cc1c(C(=O)NN2CCCCC2)nn(-c2ccc(Cl)cc2Cl)c1-c1ccc(Cl)cc1 | – | 16.6 µM (active)

Test: Quantitative High-Throughput drug screen in 47 multiple myeloma cell lines against the NCATS MIPE library collection: Karpas620_DSMZ cell viability assay (AID 1918959); note: nearly all actives have a fitted effect of over 30% in size
Details: Karpas620 myeloma viability, CellTiter-Glo ATP luminescence, 48 h; series mostly up to 45.8 µM; viability (% of DMSO): at the top concentration
In short: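 We plated 500 myeloma cells per well, pinned in MIPE 4.0 compounds, and incubated for 48 hours at 37C. ATP was then quantified with CellTiter-Glo, with DMSO and media-only wells defining 100% and 0%.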

Row | SMILES | viability (% of DMSO) | Potency
39 | O=C(O)CCNC(=O)c1ccc(N=Nc2ccc(O)c(C(=O)O)c2)cc1 | 120% | –
40 | COc1cc2c(N3CCN(C(=O)Nc4ccc(OC(C)C)cc4)CC3)ncnc2cc1OCCCN1CCCCC1 | 108% | –
41 | CCN(CC)CCOc1ccc(Nc2ncc3cc(-c4c(Cl)cccc4Cl)c(=O)n(C)c3n2)cc1 | – | 2.09 µM (active)
42 | Cc1nc2n(c(=O)c1CCN1CCC(c3noc4cc(F)ccc34)CC1)CCCC2 | 90.6% | –
43 | COC(=O)N[C@H](C(=O)N[C@@H](Cc1ccccc1)[C@@H](O)CN(Cc1ccc(-c2ccccn2)cc1)NC(=O)[C@@H](NC(=O)OC)C(C)(C)C)C(C)(C)C | 112% | –
44 | Nc1cc(C(Cl)=C(Cl)Cl)c(S(N)(=O)=O)cc1S(N)(=O)=O | 96.8% | –
45 | CCC1=C(C)CN(C(=O)NCCc2ccc(S(=O)(=O)NC(=O)NC3CCC(C)CC3)cc2)C1=O (stereo unspecified) | 126% | –
46 | CNC[C@H](O)c1ccc(O)c(O)c1 | 107% [at 92.2 µM] | –
47 | Oc1ccc2ccccc2c1SSc1c(O)ccc2ccccc12 | – | 10.5 µM (active)
48 | CC(C)CC(=O)N[C@H](C(=O)N[C@H](C(=O)N[C@@H](CC(C)C)[C@@H](O)CC(=O)N[C@@H](C)C(=O)N[C@@H](CC(C)C)[C@@H](O)CC(=O)O)C(C)C)C(C)C (Isovaleryl-VV[Sta]A[Sta]-OH) | 111% | –
49 | Oc1ccc(-c2nc(-c3ccc(F)cc3)c(-c3ccncc3)[nH]2)cc1 | 108% | –
50 | CCCCCCCCCCCCCCCCCCCCCCO | 120% | –
51 | CS(=O)(=O)OCCCCOS(C)(=O)=O | 120% | –
52 | Nc1nc(N)c(N=O)c(OCC2CCCCC2)n1 | – | 13.2 µM (active)
53 | N=C(N=C(N)N)N1CCOCC1 | 112% | –
54 | C[C@H](Cn1cnc2c(N)ncnc21)OCP(=O)(O)O | 141% | –
55 | O=c1c(O)c(-c2cc(O)c(O)c(O)c2)oc2cc(O)cc(O)c12 | 109% | –
56 | O=C(c1ccccc1)c1ccc2n1CCC2C(=O)O (stereo unspecified) | 93.5% | –
57 | CC[C@]1(O)C[C@H]2CN(CCc3c([nH]c4ccccc34)[C@@](C(=O)OC)(c3cc4c(cc3OC)N(C=O)[C@H]3[C@@](O)(C(=O)OC)[C@H](OC(C)=O)[C@]5(CC)C=CCN6CC[C@]43[C@@H]65)C2)C1 | – | 0.0166 µM (active)

Row | SMILES | viability (% of DMSO) | Potency
58 | Cc1cc(O)c2c(c1)C(=O)c1cc(O)cc(O)c1C2=O | 112% | –
59 | Nc1ccc(S(N)(=O)=O)cc1 | 118% | –
60 | O=C(NCC1CCCCN1)c1cc(OCC(F)(F)F)ccc1OCC(F)(F)F (stereo unspecified) | – | 1.32 µM (active)
61 | Cc1cc(=O)oc2cc(O)ccc12 | 99% | –
62 | Nc1ccn([C@@H]2O[C@H](CO)[C@@H](O)C2O)c(=O)n1 (stereo partly specified) | 105% | –
63 | NC(=O)Cc1cccc(C(=O)c2ccccc2)c1N | 100% | –
64 | COC(=O)C1=C(C)NC(C)=C(C(=O)OC(C)C)C1c1cccc2nonc12 (stereo unspecified) | 99.3% | –
65 | COc1ccc(C2(C#N)CCC(C(=O)O)CC2)cc1OC1CCCC1 (stereo unspecified) | 113% | –
66 | CCC(C)(Oc1ccc(C2(c3ccc(OC(C)(CC)C(=O)O)cc3)CCCCC2)cc1)C(=O)O (stereo unspecified) | 114% | –
67 | Cc1cc(C2CCCCC2)n(O)c(=O)c1 | – | 8.33 µM (active)
68 | CC1(C)C(=O)N(CCN2CCC(C(=O)c3ccc(F)cc3)CC2)c2ccccc21 | – | 3.72 µM (active)
69 | COCCCOc1ccnc(CS(=O)c2nc3ccccc3[nH]2)c1C (stereo unspecified) | 93.4% | –
70 | N=C(N)c1ccc2cc(OC(=O)c3ccc(N=C(N)N)cc3)ccc2c1 | 103% | –
71 | COc1cc2c(cc1OC)C1CC(=O)C(CC(C)C)CN1CC2 (stereo unspecified) | 103% | –
72 | O=C(NOCC1CC1)c1ccc(F)c(F)c1Nc1ccc(I)cc1Cl | – | 0.372 µM (active)
73 | O=C(O)c1cccc(-c2noc(-c3ccccc3F)n2)c1 | 121% | –
74 | CN(C)c1ccc(O)c2c1C[C@H]1C[C@H]3[C@H](N(C)C)C(=O)C(C(N)=O)=C(O)[C@@]3(O)C(=O)C1=C2O | 117% | –
75 | O=C(NCCO[N+](=O)[O-])c1cccnc1 | 131% | –
76 | Cc1c(C(=O)NN2CCCCC2)nn(-c2ccc(Cl)cc2Cl)c1-c1ccc(Cl)cc1 | – | 20.9 µM (active)
